Measurements from PubChem BioAssay AID488890 (Southern Research Specialized Biocontainment Screening …, 2010).
The campaign covered roughly 320,000 compounds. About 1,300 (0.41%) were called active. About 3% were inconclusive and are not listed. How the calls were made is not given here. A selection follows. Results with a measured potency or affinity are listed apart.

Test: growth inhibition of non-replicating M. tuberculosis (AID 488890);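 further: plate controls were DMSO cells for no effect and high antibiotic wells for full effect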
Conditions: Mycobacterium tuberculosis non-replicating, at 25 µM, stronger effect = higher value

Structure (SMILES) | inhibition [%]
O=C1N(Cc2cccnc2)C[C@@H]2C[C@@H](c3cccc(OCc4ccccc4)c3)N3CCC[C@@]123 | 13.3
O=C(C1CCCN(C2CC(=O)N(c3ccc(Cl)cc3)C2=O)C1)N1CCCC1 (centres undefined) | 62.9
COc1cc(/C=N/NC(=O)c2cc(C)oc2C)cc(OC)c1OC | 5.12
Cc1cc(C(=O)OC(C)C(=O)N2CCc3ccccc32)ccc1[N+](=O)[O-] (centres undefined) | -2.01
C=CCc1ccc(OCCCCOc2ccc(C(=O)O)cc2)c(OC)c1 | 65.2
CCOc1ccc(C(=O)OCC(=O)N(Cc2ccccc2)Cc2ccccc2)cc1OC | 6.46
CCN(C(=O)COn1nnc2ccc(S(=O)(=O)N(C)C)cc21)C1CCS(=O)(=O)C1 (centres undefined) | -12
Cc1ccccc1OC1CCN(C(=O)C2CCC(=O)N(C3CCCC3)C2)CC1 (centres undefined) | -4.05
COc1ccnc2c1c(=O)n(Cc1ccc(Cl)cc1Cl)c(=O)n2C | 7.37
COc1ccc(OC)c(S(=O)(=O)NCC(=O)O)c1 | -1.93
C[C@H](CO)N1C[C@H](C)[C@@H](CN(C)S(C)(=O)=O)Oc2ccc(NC(=O)C3CCCCC3)cc2C1=O | -13.1
O=c1cc(-c2ccccc2)oc2cc(O)cc(O)c12 | 9.39
O=c1cc(-c2ccc(O)cc2)oc2cc(O)cc(O)c12 | 20.1
CCOC(=O)c1ccc(NC(C)=O)c([N+](=O)[O-])c1 | -2.26
CCOC(=O)c1ccc([N+](=O)[O-])cc1NC(C)=O | -5.06
Cc1cc(S(=O)(=O)NCCCn2ccnc2)c(C)cc1Cl | 21.8
Cc1ccc(NC(=O)C2C3C=CC4(O3)C2C(=O)N(CCN2CCOCC2)C4C(=O)NC2CCCCC2)cc1C (centres undefined) | 4.86
COc1ccc(Cl)cc1S(=O)(=O)NC(C)C(=O)NCc1cccnc1 (centres undefined) | 0.53
CNc1c(C(=O)O)ccc2c1C(=O)c1ccccc1C2=O | -14.2
COc1ccc2c(c1O)C(=O)c1ccccc1C2=O | -8.36
CCc1ccccc1NS(=O)(=O)c1cc(C)ccc1OC | 16.3
CCOc1ccc2nc(NCCCO)[nH]c2c1 | 2.84
O=C(O)c1cccc(S(=O)(=O)Nc2cc(Cl)ccc2Cl)c1 | 13.1

Structure (SMILES) | inhibition [%]
COc1ccc(NC(=O)C2CCN(S(=O)(=O)c3ccc(Br)s3)CC2)cc1OC | -2.33
CCCc1[nH]nc2c1C(c1cccc(OC(=O)c3ccco3)c1)C(C#N)=C(N)O2 (centres undefined) | 17.8
Cc1[nH]nc2c1C(c1ccc(Cl)cc1)C(C#N)=C(N)O2 (centres undefined) | -2.67
Cc1[nH]nc2c1C(c1ccc(-c3ccccc3C#N)o1)C(C#N)=C(N)O2 (centres undefined) | 49.7
Cc1ccc(C2C(C#N)=C(N)Oc3n[nH]c(C)c32)cc1 (centres undefined) | -4.34
COc1ccc(Br)cc1CNc1ccc(N2CCOCC2)cc1 | 24
CCCCN(C(=O)C1CC(=O)N(c2ccc3c(c2)OCCO3)C1)c1c(N)n(CCCC)c(=O)[nH]c1=O (centres undefined) | 0.16
Cc1ccccc1NC(=O)c1nn(C)c2c1CS(=O)(=O)c1ccccc1-2 | -16.9
O=C(O)C1CC(O)CN1S(=O)(=O)c1ccc2ccccc2c1 (centres undefined) | 8.45
O=C(Oc1cccnc1)c1ccc(Cl)cc1 | 8.07
O=C(Oc1cccnc1)c1cccc(Cl)c1 | 51.8
CCOC(=O)c1ccc2[nH]c3c(c2c1)CCCC3C(=O)OCC (centres undefined) | 64.3
CCOC(=O)C1CCCc2c1[nH]c1c(C(=O)O)cccc21 (centres undefined) | 67.3
CCOC(=O)c1c(C)nc2ccc(C)cn12 | 37
CCOC(=O)c1c(C)nc2ccccn12 | 6.28
CC1Cc2cc(/C=C3/SC(=S)N(C)C3=O)ccc2O1 (centres undefined) | 5.53
CC1Cc2cc(/C=C3/SC(N4CCC(C(N)=O)CC4)=NC3=O)ccc2O1 (centres undefined) | 21.7
COC(=O)c1ccc(C23CC4(C2)[C@H](CN(C)[C@@H]4c2ccccc2)C3c2ccccc2)cc1 (some centres undefined) | -17.5
Cc1ccc(N2CC(=O)Nc3c(sc4nc(C)cc(C)c34)C2=O)cc1 | 7.84
O=C(CNC(=O)c1ccc(Cl)cc1)Nc1ccc(S(=O)(=O)Nc2ncccn2)cc1 | 19.6
Cc1ccnc(NC(=O)CN(C)S(=O)(=O)c2cccc3nsnc23)c1 | 4.38
O=C1C=CC(=O)N1Cc1ccccc1 | 33.7
Cc1nc2ccccc2c(=O)n1N(c1ccccc1)c1ccccc1 | 40

Structure (SMILES) | inhibition [%]
O=C(Nc1cccc(F)c1)C1CCCN1C(=O)OCc1ccccc1 (centres undefined) | -8.2
COc1ccc(-c2cc(C(=O)O)no2)cc1 | 9.82
COc1ccc(-c2cc(C(=O)NC(C)C)no2)cc1 | 2.59
Brc1ccc2nc3c(n2c1)CCCC3 | 40.8
CC(C)(C)S(=O)(=O)c1ccc2nc3c(n2c1)CCCC3 | 12.6
CN(c1ccccc1C(=O)O)S(C)(=O)=O | -5.19
CC1(c2ccccc2Cl)NC(=O)N(CC(=O)N2CCN(S(=O)(=O)c3ccccc3)CC2)C1=O (centres undefined) | -5.46
O=C(CNC(=O)c1ccco1)N/N=C/c1ccccc1[N+](=O)[O-] | -2.46
CC(=O)Nc1nc(-c2cccs2)cs1 | 18.4
Cc1ccccc1C(=O)N1CCN(c2ccc(NC(=O)c3ccc([N+](=O)[O-])o3)cc2)CC1 | 78.2
O=C(Nc1ccc(N2CCN(C(=O)c3cccs3)CC2)cc1)c1ccco1 | -3.51
O=C(Nc1ccc(N2CCN(C(=O)c3cccs3)CC2)cc1)c1ccc(Br)o1 | 67.5
O=C(Nc1nc2c(F)cccc2s1)c1ccc([N+](=O)[O-])o1 | 65.5
CC(C)C(=O)N1CCN(c2ccc(NC(=O)c3ccc(Br)o3)cc2)CC1 | 8.34
O=C(Nc1nc2ccccc2s1)c1ccc([N+](=O)[O-])o1 | 64.8
O=C(Nc1nc(-c2cccs2)cs1)c1ccco1 | 25.2
COc1ccccc1CN(C)C(=O)COC(=O)c1ccc(Cl)nc1 | 73.1
COCCn1nnnc1CN1CCN(C(=O)c2ccco2)CC1 | -9.84
CC(NC(=O)c1cccs1)C(S)c1ccccc1 (centres undefined) | 13.2
CN(CC(=O)Nc1ccccc1Br)C(=O)CCc1ccccc1 | 6.37
COC(=O)c1ccc(N2C(=O)CC(N(C)CCc3ccc(OC)c(OC)c3)C2=O)cc1 (centres undefined) | -11.7
O=C(Nc1ncnc2c1CCC2)C12CC3CC(CC(C3)C1)C2 | -0.8
CC(C)(C)c1ccc(NNC(=O)C2CCC2)cc1 | 23.3

Structure (SMILES) | inhibition [%]
COc1cc(NC(=O)c2ccc([N+](=O)[O-])o2)ccc1NC(=O)c1cccs1 | 44
O=C(Nc1cccc(NC(=O)c2cccs2)c1)c1ccc(Br)o1 | 40.6
COc1ccc(C(=O)C2CCCN(C(=O)c3cccc(Cl)c3F)C2)cc1OC (centres undefined) | 8.33
Cc1cccnc1NC(=O)c1ccc2c(c1)NC(=O)C(C)S2 (centres undefined) | -14.1
Cc1ccc(SCC(=O)Nc2cc(S(=O)(=O)N3CCCCC3)ccc2C)cc1 | 29.3
O=C(Cn1nc(-c2ccccc2F)ccc1=O)Nc1ccc(S(=O)(=O)N2CCCCCC2)cc1 | 30.3
O=C1CCC/C(=N\NC(=O)COc2ccc(Cl)cc2)C1 | 2.35
O=C(NN=C1CCCC1)c1ccc(Cl)cc1 | -5.56
O=C1OC(/C(=C\Nc2ccccc2)[N+](=O)[O-])c2ccccc21 (centres undefined) | -1.48
O=C1OC(/C(=C\Nc2ccc(F)cc2F)[N+](=O)[O-])c2ccccc21 (centres undefined) | -5.17
CC(C)(C)c1cc(NCCCn2ccnc2)n2ncc(-c3ccccc3)c2n1 | 73.1
CC(C)(C)c1cc(NCCCn2ccnc2)n2ncc(-c3ccc(Cl)cc3)c2n1 | 67.9
CCOC(=O)c1ccc(N2CN(CC)CNC2=S)cc1 | 51.5
OC(CCc1cccc(Cl)c1)c1cccs1 (centres undefined) | 75.1
CCO[C@H]1OC(C(=O)N2CCN(Cc3ccc4c(c3)OCO4)CC2)=C[C@@H](C)[C@@H]1CCCO | -18
COc1ccccc1OCCNC(=O)c1ccc(C)o1 | -13.1
COc1ccccc1CCNC(=O)c1ccoc1C | 3.23
CCOC(=O)c1cc(C(=O)NC(C)c2ccccc2)c(=O)[nH]c1C (centres undefined) | -20.4
CC(C)(C)NC(=O)COC(=O)c1cc(Br)ccc1Cl | 63.1
COC(=O)CNC(=O)COC(=O)c1cc(F)c(F)cc1Cl | 42.5
CC(C)NC(=O)COC(=O)c1cc(Br)ccc1Cl | 75.9
CNC(=O)COC(=O)c1cc(F)c(F)cc1Cl | 19.5
Cc1ccc(C)c(NC(=O)C2CC3CCC2C3)c1 (centres undefined) | 15.3

Structure (SMILES) | inhibition [%]
CC(C)(C)OC(=O)C[C@@H]1C/C=C\C[C@@H](CC(=O)N(CCO)Cc2ccccc2)C(=O)N[C@H](Cc2c[nH]c3ccccc23)COC1=O | 67
Cc1ccc(SCC(=O)OCC(=O)N2CCN(C(=O)c3ccco3)CC2)c(C)c1 | 15.3
Cc1ccc(/C=C/C(=O)N2CCCC(C(N)=O)C2)o1 (centres undefined) | 4.1
O=C(c1ccc2c(c1)N(Cc1ccccc1F)C(=O)c1ccccc1S2)N1CCOCC1 | 33.2
Cc1ccccc1OCc1n[nH]c(=S)n1-c1ccccc1 | -9.9
O=C(COC(=O)c1ccccc1NCCO)NCC1CCCCC1 | 23.3
CCOc1ccc2nc(NC(=O)c3ccoc3C)sc2c1 | 54.7
CCOc1ccc2nc(NC(=O)c3cccnc3)sc2c1 | 8.67
CCOc1ccc2nc(NC(=O)Nc3ccccc3)sc2c1 | -2.52
CCOc1ccc2nc(NC(=O)c3ccc(C)o3)sc2c1 | 27.5
COc1ccc(/C=C/C(=O)Oc2cccc(/C=N/NC(=O)Cc3ccc(Br)cc3)c2)cc1 | 23.8
CC(NS(=O)(=O)c1ccc2c(c1)CC(C)N2C(=O)C1CC1)c1ccccc1 (centres undefined) | 12.7
CCCc1cc(=O)[nH]c(SCC(=O)Nc2cc(S(=O)(=O)N3CCOCC3)ccc2N(CC)CC)n1 | 18.9
CCCCn1c(N)c(N(CCOC)C(=O)COc2ccc(C(C)=O)cc2)c(=O)[nH]c1=O | -6.71
O=C(N/N=C/c1ccc[nH]1)c1ccc(O)cc1 | 46.7
O=C(N/N=C/c1cc2c(cc1Cl)OCO2)c1ccc2c(c1)OCCO2 | -6.98
O=C(N/N=C\c1ccc[nH]1)c1cncc(Br)c1 | 4.75
O=C(N/N=C/c1cc2c(cc1Cl)OCO2)c1cccc(Br)c1 | -12.4
O=C(N/N=C/c1ccc[nH]1)c1ccc([N+](=O)[O-])cc1 | -12.7
COc1ccc(C(=O)N/N=C\c2coc3ccccc3c2=O)cc1 | 50.1
O=C(N/N=C/c1ccc(F)cc1)c1ccncc1 | 53.7
O=C(N/N=C/c1coc2ccccc2c1=O)c1ccncc1 | 76.8
